For 27 molecules, binding response (% of control) results are on record in PubChem BioAssay AID1529 (NMMLSC, 2009).

The campaign covered roughly 290,000 compounds. About 4,200 (1.4%) were called active. Only a selection was taken, and actives are over-represented in it overall. A number with no mark means an inactive call.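 The calls were made as follows: active = binding response more than 3 SD above or below the average of its plate-row segment, actives on both sides; inconclusive = wells at one plate position flagged as instrument error; inactive = the rest.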

Sequence of Mitogen-activated protein kinase kinase kinase 3 (Homo sapiens) (Q99759 whole entry, looked up): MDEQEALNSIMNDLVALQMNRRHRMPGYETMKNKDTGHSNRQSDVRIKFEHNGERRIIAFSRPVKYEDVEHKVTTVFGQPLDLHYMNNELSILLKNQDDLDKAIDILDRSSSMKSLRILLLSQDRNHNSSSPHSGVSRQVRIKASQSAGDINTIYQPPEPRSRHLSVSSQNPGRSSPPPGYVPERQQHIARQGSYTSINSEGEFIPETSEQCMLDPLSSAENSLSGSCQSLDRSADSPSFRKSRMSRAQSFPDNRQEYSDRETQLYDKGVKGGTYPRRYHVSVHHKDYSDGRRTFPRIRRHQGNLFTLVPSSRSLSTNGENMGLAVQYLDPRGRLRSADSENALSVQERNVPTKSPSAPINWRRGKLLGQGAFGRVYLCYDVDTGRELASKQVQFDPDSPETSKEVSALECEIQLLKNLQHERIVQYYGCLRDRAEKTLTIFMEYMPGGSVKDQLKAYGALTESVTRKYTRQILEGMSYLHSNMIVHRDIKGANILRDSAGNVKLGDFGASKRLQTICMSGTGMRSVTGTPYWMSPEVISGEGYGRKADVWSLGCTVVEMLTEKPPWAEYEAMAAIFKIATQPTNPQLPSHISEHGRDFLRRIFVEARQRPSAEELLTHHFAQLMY

The assay has as its target Mitogen-activated protein kinase kinase kinase 3 (Homo sapiens) (UniProt Q99759). Briefly: compounds raising or lowering MEK5 association with MEKK3 PB1 – biochemical, wildtype MEKK3, multiplex bead flow cytometry, Alexa488-MEK5, primary screen (AID 1529).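 Also: Alexa488 bead fluorescence after subtracting the streptavidin-only scavenger bead signal.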 The settings on record: bead-based flow cytometry, Alexa488-MEK5 binding to MEKK3; at 10 µM; actives lie on both sides; 0 = blocked by unlabeled MEK5, 100 = vehicle.
Take `OCC[C@H]1C[C@H](O)[C@@H](O)[C@]2(CCCCO2)O1`: the binding response (% of control) was 100%.

As for `O=C(Nc1cccc2ncccc12)C(Cl)(Cl)Cl`, the binding response (% of control) is 101%.

For `Clc1ccc(-n2nnnc2-c2cnc(-c3ccccn3)nc2-c2cccs2)cc1`, the binding response (% of control) is 100%. As for `CCOC(=O)N1CCN(CC(=O)n2c(C)c(C)c3ccccc32)CC1`, the binding response (% of control) was 124% (active). In the case of `CCOc1ccc(C(=O)Nc2ccc(CN3CCOCC3)cc2)cc1Cl`, the binding response (% of control) is 103%. Regarding `CC(C)(C)OC(=O)N1CCC(C(=O)NNC(=O)c2ccc(Cl)cc2Cl)CC1`, the binding response (% of control) is 101%. As for `NC(=O)c1c(NC(=O)c2ccccc2)sc2c1CCCC2`, the binding response (% of control) was 102%. Take `Cc1ccc(N(CCC(=O)O)S(=O)(=O)c2cccc(C(F)(F)F)c2)cc1`: the binding response (% of control) was 3% [inhibitor] (active). On to `c1ccc(-c2nnc(SCc3nc4ccccc4[nH]3)o2)cc1`, for which the binding response (% of control) was 98%. As to `C[C@H]1CC[C@]2(O[C@@H](CCO)C[C@@H](O)[C@@H]2O)O1`, the binding response (% of control) is 96%.

For the molecule `CN(Cc1ccccc1)C(=O)c1ccc(COc2ccccc2)cc1`, the binding response (% of control) was 109%. For `CCOC(=O)c1sc2nc(C)[nH]c(=O)c2c1C` the value was 97%; for `CCN1CCN(c2nc(Nc3cc(OC)ccc3OC)nc(Nc3cc(OC)ccc3OC)n2)CC1`, 37% [inhibitor] (active); for `COCCNc1ccc(-c2n[nH]c(=O)c3ccccc23)cc1[N+](=O)[O-]`, 103%. Take `CC1CCN(C2=NC(=O)/C(=C/c3cn[nH]c3-c3ccccc3)S2)CC1`: the binding response (% of control) is 130% (active). For `CC(C)(C)NC(=O)c1cc(NC(=O)c2ccco2)cc(NC(=O)c2ccco2)c1` the value was 101%; for `CC1=C(N2CCN(c3ncccn3)CC2)CCC1=O`, 103%; for `COc1ccc(CCn2c(NCCCN3CCOCC3)nc3c2c(=O)[nH]c(=O)n3C)cc1`, 101%. As to `COc1ccc(S(=O)(=O)Nc2ccc3oc(C)c(C(C)=O)c3c2)cc1`, the binding response (% of control) was 122% (active). Take `O=C(Nc1cccc2ncccc12)c1ccc(-c2ccc(Cl)cc2Cl)o1`: the binding response (% of control) is 102%. In the case of `CC(c1cccnc1)N(CCN(C)C)C(=O)Nc1ccc(Cl)c(Cl)c1` (configuration not stated), the binding response (% of control) was 96%. With `Cc1ccccc1OCC(=O)Nc1ccc(N2CCN(C(=O)C(C)C)CC2)c(Cl)c1`, the binding response (% of control) was 122% (active). To `CC(C)CN(Cc1c(O)ccc2c(=O)c(-c3ccccc3)coc12)CC(C)C` belongs 102%; to `Cc1ccc2occ(/C=N/NC(=O)c3ccccc3C)c(=O)c2c1`, 104%. To `CC(CN1CCOCC1)OC(=O)c1ccc(C(C)(C)C)cc1` (configuration not stated) belongs 106%; to `COC(=O)c1c(C)cc(O)c(C)c1O`, 102%. To `CCCNC(=O)CCn1nc(-c2ccccc2)c2ccccc2c1=O` belongs 94%.
